Results as given in PubChem BioAssay AID540254 (Southern Research Specialized Biocontainment Screening …, 2011).
In all, about 1,800 compounds went through this assay and fewer than 10 were called active. Only a sample is shown. Entries with a potency or affinity are not part of this list. Unmarked numbers belong to inactive results. No rule for the calls is given here.

Assay: antiviral activity against H1N1 influenza, dose response, cell-based, strain KY180 (AID 540254)
Conditions: H1N1 KY180 influenza antiviral cell-based screen; series mostly up to 40 µM; inhibition: at the top concentration

SMILES	inhibition [%]
O=C(NC1CCCC1)C(c1cccnc1)N(C(=O)c1csnn1)c1ccccc1Cl (stereo unspecified)	0.22
CCOC(=O)C1=C(C)N(C)C(C)=C(C(=O)OCC)C1c1ccncc1	13.2
O=[N+]([O-])c1ccc(CSc2ccc(-c3ccccn3)nn2)cc1	-1.01
O=C(NN=C1CCCCCC1)c1cccs1	2.53
CCOC(=O)C1CCN(c2c(NC3CCCCCCC3)c(=O)c2=O)CC1	-1.12
CC(C)C(=O)N(c1cc2sc(=O)oc2c2ccccc12)S(=O)(=O)c1cccs1	-1.27
CN1C(=O)/C(=C\c2cc(N=Nc3ccccc3)ccc2O)SC1=S	-0.25
CCCC(=O)OC(C(=O)Nc1cc(C(F)(F)F)ccc1Cl)c1ccccc1 (stereo unspecified)	0
Cc1ccccc1-c1nc(CN2CCC(C(=O)N3CCC(C(N)=O)CC3)CC2)c(C)o1	7.38
O=C(O)c1ccc(-n2nnnc2Oc2cccc3cccnc23)cc1	1.51
Cc1ccc(NC(=O)C2CCCN(c3ncccn3)C2)cc1F (stereo unspecified)	-0.5
CN(C)S(=O)(=O)c1cccc(NC(=O)CNCc2ccccn2)c1	1.97
COc1ccc(C)cc1NC(=O)CSc1ccc(-c2ccccn2)nn1	-1.27
COc1ccc(N2CCN(CCCNS(=O)(=O)c3ccc4c(c3)oc(=O)n4C)CC2)cc1	1.27
COc1ccc(N2CCN(CCCNC(=O)c3cc4sccc4n3C)CC2)cc1	0
COc1ccc(N2CCN(C(=O)c3cccc(Cn4cc(Cl)cn4)c3)CC2)cc1	-2.53
COc1ccccc1-c1c(C)nn2c(N3CCN(Cc4ccccc4)CC3)cc(C)nc12	-5.59
Cc1ccc(C)c(N=Nc2nc3ccccc3n2C)c1	-0.25
NS(=O)(=O)c1ccc(NC(=O)Nc2ccc3c(c2)OCO3)cc1	0
COc1ccc(/C=N\NC(=O)c2cc(O)c(O)c(O)c2)cc1COc1ccc(C(=O)OCC(C)C)cc1	-1.01
Cc1ccc(-c2csc(NC(=O)c3cccc(N4C(=O)CCC4=O)c3)n2)o1	-0.25
Cc1cc2cc(CNC(=O)c3ccc(S(=O)(=O)N4CCCC4)cc3)ccc2n1C	1.97
Cc1cc(C)c(NN=c2c(=O)c3ccccc3c2=O)c(C)c1	-0.56

SMILES	inhibition [%]
COCc1cc(=O)[nH]c(Nc2nc3ccc(C)cc3o2)n1	-2.53
O=C(CCCN1C(=O)c2ccccc2C1=O)Nc1sc2c(c1C(=O)NCc1ccco1)CCC2	0.56
Cc1ccc(-c2nc3ncccn3c2Nc2ccc3c(c2)OCO3)o1	9.17
O=[N+]([O-])c1cc(/C=N/N/C(=N/c2ccccn2)c2ccccn2)ccc1O	0
O=[N+]([O-])c1cc2no[n+]([O-])c2cc1N1CCCCC1	-1.97
CCOc1ccc(C(=O)N/N=C/c2cccc3cccnc23)cc1	-4.25
Cc1nc2ccc(S(=O)(=O)Nc3cccc(-c4nc5cccnc5s4)c3C)cc2s1	0
COc1cc(C2CC(=O)Oc3c(C(CCN4CCCC(C)C4)c4ccc(N(C)C)cc4)c(OC)cc(OC)c32)cc(OC)c1OC (stereo unspecified)	-2.46
CCOc1cc2c(cc1OCC)-n1cccc1C(c1ccc(C(C)C)cc1)NC2 (stereo unspecified)	0
Cc1ccccc1NC(=S)N(CCN(C)C)C(C)c1ccccn1 (stereo unspecified)	6.16
CSc1cccc(NC(=S)N(CCN(C)C)C(C)c2ccccn2)c1 (stereo unspecified)	29
O=C(Cn1cc(SCc2ccc(Cl)cc2)c2ccccc21)N1CCOCC1	0
O=C1C(NS(=O)(=O)c2ccc(Br)cc2)=C(N2CCCCC2)C(=O)c2ccccc21	-2.53
CCN(CC)C(=O)CCc1nc2sc3c(c2c(=O)[nH]1)CCCC3	0
O=C(CN1CCN(Cc2cccc(Cl)c2)C1=O)NCc1ccccn1	2.46
Cc1ccc(Cl)c(NC(=O)COC(=O)CNS(=O)(=O)/C=C/c2ccccc2)c1Cl	1.27
CC(C)C(=O)N(c1ccc2oc(=O)sc2c1)S(=O)(=O)c1ccccc1	-1.01
CC(=NNC(=S)N1CCC1)c1ccccn1	-2.46
COc1ccccc1C(CCNCc1ccc(N(C)C)cc1)c1ccc(OC(C)C)cc1 (stereo unspecified)	-1.27
CSC1=NC(C)(C)CC2(C)Nc3ccccc3N12 (stereo unspecified)	11.4
Cc1cccn2cc(CCNS(=O)(=O)c3ccc4c(c3)OCCO4)nc12	-1.27
Cc1cc(C(=O)N/N=C/c2cc([N+](=O)[O-])ccc2O)c2ccccc2n1	-1.01
CC(C)(C)c1nnc(N/N=C/c2cc(Br)ccc2O)n(N)c1=O	0
